# Source: PubChem (National Center for Advancing Translational Sciences (NCATS))
# The list is not random: actives were taken first. Their share in the collection is about 5.5%.
# Chronic BCR inh: inhibitors of chronic active B-cell receptor signaling. ABC-DLBCL IkBa-CBG/CBR reporter, luminescence ratio, 4 h. Potency, µM (titrated, usually from 46.1 µM), for inactives: at the top dose activity change, negative = inhibition, most hits filed as inhibitors. actives 0.05% (n = 340,000); active = well fitted inhibition curve with a large enough effect in the signal ratio, with a control signal flat, not every such curve was filed as active; inconclusive = small, poorly fitted or top-dose-only effect, or effect the other way, or a change in a side signal; the % refers to the signal ratio;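 note: plate controls were basal doxycycline-induced cells for no effect and cells given 10 µM MG132 for full effect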
#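 Concentration-response series (up to 46 uM) were applied to TMD8 dual-reporter cells for 4 h at 37C with doxycycline. Green/red ratio, after filter-overlap correction, defined %Activity; red signal alone was normalised to basal cells and zero luminescence.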
# Gal4-VP16 FLuc: inhibits Gal4-VP16 luciferase reporter, ROR gamma counter-screen; Potency, µM (titrated, usually from 53.6 µM), for inactives: at the highest dose activity, negative = inhibition, usual class: inhibitors; actives 3.5% (n = 310,000); Drosophila S2 Gal4-VP16 UAS-luciferase, luminescence, 20 h;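 note: Gal4-VP16 expression switched on by copper sulfate through the metallothionein promoter; % is set by controls: 0 for no effect and ±100 for the full control effect; nearly all actives have a fitted effect of over 50% in size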
# uPA surface inh: inhibitors of cell surface uPA generation. actives 0.31% (n = 330,000). Potency, µM (highest dose often 38.3 µM), for the others: at the highest dose activity change, negative = inhibition, usual class: inhibitors. cell surface uPA generation assay, qHTS; active = well fitted inhibition curve with a large enough effect; inconclusive = small, poorly fitted or top-dose-only effect; inactive = no such curve, though single readings can be large or run the other way; tested in mouse RAW 264.7 cells; note: % is set by controls: 0 for no effect and ±100 for the full control effect; nearly all actives have a fitted effect of over 55% in size
# Mito fusion yeast: blocks mitochondrial division or promotes mitochondrial fusion; S. cerevisiae fusion-defective mutant growth rescue, CellTiterGlo 48 h; Potency, µM (top dose mostly 46.1 µM), for the others: top-dose growth rescue (activation), hits mostly activators; actives 0.23% (n = 320,000); AID 485298; note: % of control where 0% means no effect; nearly all actives have a fitted effect of over 45% in size
#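 Temperature-sensitive fusion-defective S. cerevisiae (e.g. fzo1-1, mgm1-5) were grown with compound in YPEG medium (3% ethanol, 3% glycerol) for 48 hours at 37C. Growth rescue was measured as viability by CellTiterGlo luminescence after 10 minutes at ambient.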
# Integrin act MD: integrin-mediated muscular dystrophy alleviation activation | alpha7betagal myoblasts, beta-gal FDG fluorescence, 48 h | Potency, µM (top dose mostly 38.3 µM), inactives show at the top dose activation, most hits filed as activators | actives 0.064% (n = 350,000);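 note: 100% = response of the positive control SU9516; nearly all actives have a fitted effect of over 60% in size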
#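 Alpha7betagal+/- myoblasts (passage 13) were plated 16-24 hr, then exposed to compounds (1:260 dilution of DMSO stock) for 48 hours at 37C. After MPER lysis, β-galactosidase reporter activity was read as FDG fluorescence (ex 480/em 540) after 30 minutes.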
# RORgamma inh: inhibitors of mouse ROR gamma transcriptional activity. P51450. Drosophila S2 Gal4-RORgamma UAS-luciferase reporter, 20 h. Potency, µM (series often up to 53.6 µM), without a hit: at the top dose activity change, negative = inhibition, usual class: inhibitors. actives 5.4% (n = 310,000). AID 2551; note: % is set by controls: 0 for no effect and ±100 for the full control effect; nearly all actives have a fitted effect of over 60% in size
# Target sequence (P51450 whole entry, looked up, the tested form may be a part): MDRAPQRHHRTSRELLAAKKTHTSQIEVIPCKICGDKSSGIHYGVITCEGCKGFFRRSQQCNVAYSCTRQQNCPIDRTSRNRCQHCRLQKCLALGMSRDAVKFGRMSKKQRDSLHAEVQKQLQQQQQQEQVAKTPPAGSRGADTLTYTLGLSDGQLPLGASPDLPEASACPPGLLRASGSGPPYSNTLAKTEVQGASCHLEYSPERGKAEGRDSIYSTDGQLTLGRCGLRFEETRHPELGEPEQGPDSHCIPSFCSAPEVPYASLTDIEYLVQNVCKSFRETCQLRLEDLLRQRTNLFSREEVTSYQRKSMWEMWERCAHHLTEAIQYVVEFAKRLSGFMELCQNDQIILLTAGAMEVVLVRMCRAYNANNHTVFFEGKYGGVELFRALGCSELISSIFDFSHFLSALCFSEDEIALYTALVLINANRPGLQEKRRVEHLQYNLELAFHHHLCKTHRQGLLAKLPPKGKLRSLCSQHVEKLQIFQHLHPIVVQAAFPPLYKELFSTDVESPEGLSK
#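 A Gal4/UAS one-hybrid system in insect cells: metallothionein-promoter Gal4–ROR gamma fusion plus Photinus luciferase reporter. Copper sulfate 700 uM final, 20 hr ambient incubation, luminescent detection after 10 min with reagent.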
# The depositor's hits bear a star; ? = inconclusive; · = no result shown; ! = not active in a repeat; [ ] = dose if it differs, or a comment. Unless noted, calls come from the whole dose curve; as a rule, active = well fitted curve in the direction sought with a large enough effect; inconclusive = small, poorly fitted or top-dose-only effect, or another doubt; inactive = no such curve, though single readings can be large; an effect the other way counts as inactive or inconclusive. Potency is the fitted concentration of half-maximal effect.
SMILES,Chronic BCR inh,Gal4-VP16 FLuc,uPA surface inh,Mito fusion yeast,Integrin act MD,RORgamma inh
O=S(=O)(NCc1ccccn1)c1ccc(Cl)s1,-0.3%,?,0.6%,3.1%,33.4%,8.91µM*
O=c1cc(CN2CCN(C/C=C/c3ccccc3)CC2)c2cc(O)c(-c3ccccc3)cc2o1,0.1%,-24.4%,3.5%,-52.4%,-19.6%,8.1%
Fc1ccc(CNC(=S)Nc2cccc(Cl)c2)cc1,6.3%,11.2µM*,-4.9%,-7.7%,-0.4%,5.62µM*
FC(F)(F)c1ccc(Cl)c(-n2c(Cc3cccs3)n[nH]c2=S)c1,-11.4%,5.3%,-10.2%,16.7%,0.3%,?
COc1cccc(NC(=S)N2CCc3cc(OC)c(OC)cc3C2)c1,-12.7%,-1.7%,-2.7%,-3.9%,-12.3%,-44.3%
O=C1C(C=NCc2ccccn2)=C(O)c2ccccc21,?,5.01µM*,-2.8%,-4.7%,-2.0%,2.51µM*
COc1ccc(CCNC(=O)CCC(=O)Nc2ccccc2[N+](=O)[O-])cc1OC,-11.6%,-5.9%,-52.7%,0.8%,?,23.0%
COc1ccc(-n2sc3ccc(F)cc3c2=O)cc1,?,·,10µM*,-31.8%,-36.2%,·
c1ccc(-c2n[nH]c3c2CCC3)cc1,-2.9%,-21.2%,-4.5%,-9.2%,-18.9%,12.6µM*
CSc1ccc(/C=C/c2cc(=O)c3ccccc3[nH]2)cc1,4.0%,-3.6%,-2.6%,6.6%,-14.5%,?
COc1ccccc1NC(=S)NCc1ccco1,?,14.1%,-1.6%,-6.7%,-9.6%,10.8%
CSCCC(/C(O)=C(\C#N)c1nc2ccccc2[nH]1)N1C(=O)c2ccccc2C1=O (stereo not given),3.5%,17.8µM*,-1.6%,1.7%,15.1%,11.2µM*
O=C(O)CC1SC(=O)N(CC(=O)c2ccccc2)C1=O (stereo not given),-0.1%,1.7%,1.6%,-1.6%,-5.6%,-14.4%
COc1ccc(CNC(=O)CN(C(=O)CCC(=O)Nc2nccs2)c2ccccc2C)cc1,?,-7.0%,-0.4%,-1.0%,0.0%,1.4%
C[C@H](NC(=O)c1nc[nH]c1C(=O)N[C@@H](CCCCNC(=O)OC(C)(C)C)C(=O)OC(C)(C)C)C(=O)OC(C)(C)C,-8.3%,12.6µM*,5.9%,2.2%,-24.9%,?
CCOC(=O)C1=C(C)N(C)C(=S)NC1c1c(OCC)ccc2ccccc12 (stereo not given),0.7%,17.8µM*,-1.1%,-3.9%,?,2.82µM*
O=C1C(=O)N(c2ccc(O)cc2)C(c2ccccc2[N+](=O)[O-])/C1=C(\O)c1ccccc1 (stereo not given),?,-7.2%,7.1%,2.8%,-32.8%,-0.8%
O=C(Nc1ccc2oc(-c3cccnc3)nc2c1)c1cc2ccccc2o1,1.4%,-7.7%,4.4%,1.0%,2.3%,-0.8%
O=C(Nc1nc2ccccc2n1Cc1ccccc1)c1ccco1,3.4%,2.51µM*,2.4%,9.2%,-42.6%,2µM*
CCC(=O)OCC(=O)[C@@]1(OC(=O)CC)[C@@H](C)C[C@@H]2[C@H]3CCC4=CC(=O)C=C[C@]4(C)[C@@]3(F)[C@@H](O)C[C@@]21C,·,-1.3%,·,·,·,-24.8%
O=C(CCCn1c(=S)[nH]c2ccsc2c1=O)Nc1ccc2c(c1)OCO2,-5.1%,-18.6%,-6.3%,1.7%,-11.7%,12.6µM*
CCCc1cc(C(=O)Nc2nccs2)cs1,?,7.94µM*,-25.3%,10.3%,23.4%,5.01µM*
O=C(CCCOc1ccc(Cl)cc1Cl)Nc1ccc(O)cc1C(=O)O,?,-10.8%,4.8%,-3.5%,-10.9%,-14.6%
CCOc1cc(NC(=S)NCC2CCCO2)c(OCC)cc1NC(=O)c1cccc(F)c1 (stereo not given),5.0%,4.47µM*,-1.9%,-0.8%,-10.4%,3.55µM*
Cn1c(SCc2ccccc2Cl)nnc1-c1cnccn1,?,9.3%,-1.5%,4.3%,0.5%,25.2%
SMILES,Chronic BCR inh,Gal4-VP16 FLuc,uPA surface inh,Mito fusion yeast,Integrin act MD,RORgamma inh
COc1cccc(NC(=S)NN2CCN(C)CC2)c1,3.5%,-14.3%,-1.5%,-3.3%,-16.1%,-17.6%
c1csc(-c2ccc(N3CCOCC3)nn2)c1,?,11.2µM*,?,-46.7%,-8.3%,?
CCN1C[C@@H]2[C@@H]3C(=O)N(Cc4ccccc4)C(=O)[C@@H]3[C@](C)(C1=O)N2C(=O)c1ccc(C(F)(F)F)cc1,·,·,4.0%,·,16.9%,·
Cc1ccc(NC(=S)NCC2CCN(C(C)c3ccccc3)C2)cc1C (stereo not given),0.5%,?,-16.1%,13.9%,-25.2%,8.91µM*
Cc1ccc2[nH]c(C(=O)N3CCN(c4cccc(Cl)c4)CC3)cc2c1,2.4%,1.4%,-0.8%,3.9%,-17.8%,-18.8%
CC(=O)Nc1sc(C)c(C)c1C(=O)OCC(=O)NC(C)c1ccccc1 (stereo not given),10.2%,·,33.4%,3.5%,32.0%,·
CSCCCNC(=S)N1CCc2ccccc2C1,-1.8%,?,1.8%,1.2%,-34.9%,3.55µM*
CC(=O)c1ccc(-n2c(=O)[nH]c(=O)c3c(N)c(C(=O)c4ccc(Cl)cc4)sc32)cc1,?,?,4.9%,9.7%,-8.2%,-3.4%
CC(CC(=O)c1cccs1)CC(=O)c1cccs1,?,-1.9%,-2.8%,3.7%,-7.8%,4.2%
CC(C)(C)C(=O)C(Oc1ccc(Cl)cc1)n1ccnc1 (stereo not given),·,5.9%,·,·,·,-6.2%[10 µM]
CCc1cccc(NS(=O)(=O)c2c(C)nc3scc(C)n3c2=O)c1,-1.3%,-0.4%,1.8%,29.5%,24.5%,43.9%
COc1cccc(-c2nnc(NC(=O)c3cccs3)s2)c1,?,3.8%,-5.8%,-0.6%,26.6%,-31.8%
CCN(CC)c1ccc(C(=S)N2CCN(c3ccccc3)CC2)cc1,-0.1%,?,0.9%,-16.1%,-12.6%,12.6µM*
S=C(NCc1ccccc1)Nc1nccs1,-2.7%,1.26µM*,-0.7%,-9.6%,11.2%,0.891µM*
Cc1ccc(NC(=S)NC(=O)c2sc3ccccc3c2Cl)c(C(=O)O)c1,?,?,·,4.4%,·,7.08µM*
Cc1cc(C)cc(N=Cc2c(O)c3ccccc3oc2=O)c1,?,-3.8%,-0.7%,11.9%,2.5%,0.9%
COc1ccc2nc(NC(=O)C(NS(=O)(=O)c3cccc4nsnc34)C(C)C)sc2c1 (stereo not given),10.6%,11.2µM*,-7.0%,3.8%,3.5%,?
S=C(NCc1ccncc1)Nc1cccc(Cl)c1,7.0%,0.0%,-1.4%,-2.0%,-23.0%,15.0%
